Source: PubChem
Sampled rows, rich in hits. Any-hit rate of the full collection: about 11%.
ALDH1A1 inh = blocks purified human ALDH1A1 activity; Purified ALDH1A1, NADH fluorescence, propionaldehyde substrate; P00352; actives 7.3% (n = 220,000); Potency, µM (titrated, usually from 75.3 µM), actives largely listed as inhibitors
HPGD inh = inhibitors of human 15-hydroxyprostaglandin dehydrogenase (HPGD); Potency, µM, most hits filed as inhibitors; actives 4.3% (n = 150,000); P15428; purified HPGD, NADH fluorescence kinetic, PGE2 substrate
Target sequence (P15428 whole entry, looked up): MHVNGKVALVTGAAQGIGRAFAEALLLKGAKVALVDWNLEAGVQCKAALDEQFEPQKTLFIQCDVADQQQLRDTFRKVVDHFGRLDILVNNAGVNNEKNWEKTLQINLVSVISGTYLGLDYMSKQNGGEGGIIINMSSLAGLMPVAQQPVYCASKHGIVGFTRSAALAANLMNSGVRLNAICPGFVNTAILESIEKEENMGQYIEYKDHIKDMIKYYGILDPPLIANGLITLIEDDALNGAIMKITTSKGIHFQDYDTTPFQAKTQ
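20 nM HPGD preincubated 15 min at room temperature with compound in 50 mM Tris-HCl pH 8, 0.01% Tween 20. Started with 1 mM NAD+ and 30 uM prostaglandin E2; NADH fluorescence (360/450 nm) read 5 times over 30-s intervals, last minus first.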
12-hLO inh = inhibitors of human 12-lipoxygenase (ALOX12) | P18054 | purified 12-hLO, xylenol orange hydroperoxide absorbance | Potency, µM (titrated, usually from 57.1 µM), actives largely listed as inhibitors | actives 0.12% (n = 150,000) | AID 1452; active means well fitted curve in the direction sought with a large enough effect; inconclusive means small, poorly fitted or top-dose-only effect, or another doubt; inactive means no such curve, though single readings can be large; an effect the other way counts as inactive or inconclusive; further: nearly all actives have a fitted effect of over 55% in size
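Purified human 12hLO (150 nM final) was preincubated with compounds for 15 min at room temperature in 25 mM Hepes pH 7.0, 0.01% Triton X-100, then reacted with 40 uM arachidonic acid for 30 min. Hydroperoxide was detected with ferrous iron/xylenol orange.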
IMPase cell inh = membrane-permeable compound that blocks inositol monophosphatase; P97697; CHO-M1 cells, IP1 accumulation, HTRF TR-FRET ratio; 120,000 tested, under 10 active; inhibition (IP1 accumulation), % at 46.1 µM; active means well fitted curve in the direction sought with a large enough effect in the signal ratio, not every such curve was filed as active; inconclusive means small, poorly fitted or top-dose-only effect, or a change in a side signal; inactive means no such curve, though single readings can be large or run the other way; the % refers to the signal ratio;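 further: cells stimulated with carbachol in lithium chloride buffer; higher means more IMPase inhibition seen as more IP1 and lower FRET ratio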
Target sequence (P97697 whole entry, looked up): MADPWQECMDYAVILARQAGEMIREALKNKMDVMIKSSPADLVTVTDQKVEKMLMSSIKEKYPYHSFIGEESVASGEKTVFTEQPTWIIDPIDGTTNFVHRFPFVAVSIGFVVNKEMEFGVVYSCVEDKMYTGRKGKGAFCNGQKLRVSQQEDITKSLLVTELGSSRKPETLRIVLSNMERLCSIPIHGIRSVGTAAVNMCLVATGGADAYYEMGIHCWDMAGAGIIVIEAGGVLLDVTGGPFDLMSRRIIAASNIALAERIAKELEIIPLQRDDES
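Measured: the HTRF emission ratio (665/620 nm) plus the 620 nm donor channel, each fitted to the Hill equation to give AC50. Cells were CHO-M1 given compounds up to 46 uM and a 30 min carbachol stimulation at 37C.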
PNC inhibitor = blocks assembly of the perinucleolar compartment; PC3M PTB-GFP, PNC prevalence imaging, 16 h; active compounds read low; actives 3.1% (n = 140,000); activity change (PNC), negative = inhibition, % at 10 µM;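 active means readout at or below -70, meaning at least 70% loss of cells showing the perinucleolar compartment, a nuclear body marking cancer cells; inconclusive means readout between -30 and a set limit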
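Read-out is percentage of cells bearing a perinucleolar compartment, from automated 20x imaging of fixed, Hoechst-stained PC3M PTB-GFP cells. Cells were seeded 4 h, then exposed 16 h to compound (23 nl of library stock) in duplicate plates.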
IMPase Li inh = IMPase inhibition in cells with lithium potentiation | actives 0.35% (n = 210,000) | Potency, µM (series often up to 59.4 µM), usual class: inhibitors | AID 1457 | CHO-M1 cells, IP1 TR-FRET (IP-One), carbachol + lithium; active means well fitted curve in the direction sought with a large enough effect; inconclusive means small, poorly fitted or top-dose-only effect, or another doubt; inactive means no such curve, though single readings can be large; an effect the other way counts as inactive or inconclusive;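 further: IP1 builds up when IMPase is blocked and the TR-FRET signal falls; nearly all actives have a fitted effect of over 50% in size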
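Concentration–response in CHO-M1 cells, lithium-potentiated; 30 min at 37C. IP1 detected by competitive TR-FRET after 10 min lysis at RT. Hill-fitted AC50.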
Hits are given with their value; 0 = inactive; ? = inconclusive; - = not tested or not shown; [ ] = remark or other dose. Unless noted, the call rests on the fitted dose curve; in most records, active means well fitted inhibition curve with a large enough effect (not every such curve was filed as active); inconclusive means small, poorly fitted or top-dose-only effect, or another doubt; inactive means no such curve, though single readings can be large or run the other way.

SMILES | ALDH1A1 inh | HPGD inh | 12-hLO inh | IMPase cell inh | PNC inhibitor | IMPase Li inh
Cc1cn(-c2ccc(Br)cc2)[nH]c1=O | 0 | 25.1µM | 0 | 0 | ? | 0
CC1Cc2ccccc2N1C(=O)CNc1cccc(S(=O)(=O)N2CCCC2)c1 (stereo not given) | 20µM | - | - | - | - | 0
Cc1cc(C)cc(-n2c(C)cc(/C=N/NC(=O)CN(c3c(C)cccc3C)S(C)(=O)=O)c2C)c1 | ? | 0 | 0 | 0 | 0 | 0
Cc1ccnc2nc(C(=O)Nc3ccc4c(c3)OCO4)nn12 | 0 | 0 | 0 | 0 | 0 | 0
COc1ccc(C(=O)N2CCC3(CCCN(Cc4ccccc4)C3)CC2)cc1 | 0 | 0 | 0 | - | - | 0
COc1cc(C(c2sc3nc(C)nn3c2O)N2CCC3(CC2)OCCO3)cc(OC)c1OC (stereo not given) | 18µM | 0 | 0 | 0 | 0 | 0
N#Cc1c(NC(=O)CSc2nc(-c3ccco3)cc(C(F)(F)F)n2)sc2c1CCCC2 | ? | ? | 0 | 0 | -84 | 0
O=C(Cc1ccc(Cl)cc1)Nc1ccc2c(c1)C(=O)NC2=O | 0 | - | - | - | - | 0
O=C(NC(=S)Nc1ccccc1N1CCCC1)c1ccc(-c2cccc([N+](=O)[O-])c2)o1 | 22µM | 25µM | ? | 0 | 0 | 0
COc1ccccc1N1C(=O)C(Cl)=C(Nc2ccccc2O)C1=O | 12.6µM | - | - | - | - | 0
C=CCn1c(SCCN2CCCCC2)nc2c1c(=O)[nH]c(=O)n2C | 0 | 0 | 0 | 0 | 0 | 0
CC[C@@H](C)[C@@H](CO[C@@H](Cc1ccccc1)C(=O)N[C@@H](CCS(C)(=O)=O)C(=O)OC(C)C)NC[C@@H](N)CS | 16µM | - | - | - | - | 0
NS(=O)(=O)c1ccc(CCNC(=O)c2cccnc2)cc1 | 0 | 0 | 0 | 0 | -100 | 0
CCCCN(C)C(=O)c1nc2ccccn2c1CN1CCN(C(=O)c2cccs2)CC1 | 6.3µM | - | - | - | - | 0
Cc1nnc(SCC(=O)N2CCc3ccccc32)s1 | 28µM | 0 | 0 | 0[1.84 µM] | 0 | 0
COc1ccccc1NC(=O)c1sc2nc(N3CCOCC3)c3c(c2c1N)CC(C)(C)OC3 | - | - | - | 0 | - | -
CCCc1nc2ccc(NC(=O)c3ccco3)cc2c(=O)n1Cc1ccccc1Cl | 0 | 0 | 0 | 0 | -100 | 0
COc1ccc2c(c1)Cc1sc(NC(=O)c3ccccc3C)nc1-2 | - | - | - | 0 | - | -
CC(=O)C1=C(C)N(Cc2ccco2)C(=O)N[C@@H]1c1ccccc1 | 0 | 0 | - | - | - | 0
c1ccc2c(NCCN3CCOCC3)nc(-c3ccc4c(c3)OCO4)nc2c1 | 0 | - | - | - | - | 0
Cc1nc(NCc2ccccc2)c2nc(-c3ccccc3)n(CCCN3CCCCC3C)c2n1 (stereo not given) | ? | ? | 0 | - | - | 0
S=c1[nH]c(-c2ccccc2)cs1 | 3.55µM | - | - | - | - | 0
FC(F)Oc1ccc(/C=N/c2c(-c3ccc(OC(F)F)cc3)nc3n2CCS3)cc1 | 3.5µM | ? | 0 | 0 | 0 | 0
CC(C)NC(=S)N/N=C1\CCCCC1C1CCCCC1 (stereo not given) | 6.3µM | ? | ? | 0 | 0 | 0
O=C(Nc1ccc(N2CCCC2)cc1)c1ccccc1F | ? | 0 | 0 | 0 | 0 | 0
SMILES | ALDH1A1 inh | HPGD inh | 12-hLO inh | IMPase cell inh | PNC inhibitor | IMPase Li inh
COC(CNS(=O)(=O)c1cccc2nonc12)OC | ? | - | - | - | - | 0
Cc1ccc(CN2C(=O)c3ccccc3C2C(=O)NCc2cccnc2)cc1 (stereo not given) | 0 | 0 | 0 | 0 | 0 | 0
Cc1ccc(Nc2nnc(-c3ccc(C)c(S(=O)(=O)N4CCOCC4)c3)c3ccccc23)cc1 | - | - | - | 0 | - | -
Cc1oc2c(cc(NS(=O)(=O)c3ccc(Br)cc3)c3ccccc32)c1C(=O)OCc1ccccc1 | - | - | - | 0 | - | -
O=C(C1COc2ccccc2O1)N1CCCC1 (stereo not given) | ? | 13µM | 0 | 0 | ? | 0
O=C(Nc1ccccc1CC[N+](=O)[O-])N1CCN(c2ccccc2)CC1 | 8.91µM | - | - | - | - | 0
